The record followed here is the supplement of paper PMC6897291.

Where a name gives a salt, the structure may show the parent alone.

The subject of this experiment is RIVA. Nature of the experiment: growth inhibition by drug alone (1 - RLU/untreated control) (fraction); higher = stronger inhibition. Conditions: 177Lu-lilotomab satetraxetan 0 ug/ml. On the procedure:
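RIVA (RI-1) ABC-DLBCL cells were pretreated or not for 18 h with 0.5 ug/ml 177Lu-lilotomab satetraxetan (600 MBq/mg), washed and seeded (3000 cells/well) on 384-well plates pre-printed with the Selleck Cambridge Cancer Compound library. Viability was read by RealTime-Glo luminescence on days 3-6 after seeding. Effect = 1 - RLU/mean RLU of the 48 untreated no-drug control wells per plate; Bliss score = (M-E)/(1-Fa).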

On to `CNNCc1ccc(C(=O)NC(C)C)cc1` [Procarbazine hydrochloride (Matulane)], for which the “growth inhibition by drug alone” value was 0.0732 (10 nM, time (day): 3); 0.0412 (10 nM, time (day): 4); 0.0155 (10 nM, time (day): 5); -0.0516 (10 nM, time (day): 6); -0.184 (100 nM, time (day): 3); -0.167 (100 nM, time (day): 4). Also, the “growth inhibition by drug alone” value (100 nM, time (day): 5) was -0.142 and the “growth inhibition by drug alone” value (100 nM, time (day): 6) is -0.189.

For the compound `C[C@]12CC[C@@H]3c4ccc(O)cc4C[C@@H](CCCCCCCCC[S+]([O-])CCCC(F)(F)C(F)(F)F)[C@H]3[C@@H]1CC[C@@H]2O` (stereo not given in full), the “growth inhibition by drug alone” value is -0.00571 (10 nM, time (day): 3); -0.0298 (10 nM, time (day): 4); -0.0782 (10 nM, time (day): 5); -0.352 (10 nM, time (day): 6); -0.0427 (100 nM, time (day): 3); -0.0179 (100 nM, time (day): 4). For the same compound, the “growth inhibition by drug alone” value is -0.055 (100 nM, time (day): 5) and -0.154 (100 nM, time (day): 6).

`O=C(O)CCCc1ccccc1` [4-Phenylbutyrate]: the “growth inhibition by drug alone” value runs as follows: (10 nM, time (day): 3) -0.0798; (10 nM, time (day): 4) -0.0476; (10 nM, time (day): 5) -0.148; (10 nM, time (day): 6) -0.516; (100 nM, time (day): 3) -0.401; (100 nM, time (day): 4) -0.277. In addition, the “growth inhibition by drug alone” value by setting is: (100 nM, time (day): 5) -0.308; (100 nM, time (day): 6) -0.483.

Regarding `Nc1ccc(C(=O)Nc2cccc(-c3nc(N4CCOCC4)c4oc5ncccc5c4n3)c2)cn1`, the “growth inhibition by drug alone” value is -0.00332 (10 nM, time (day): 3); -0.02 (10 nM, time (day): 4); -0.0954 (10 nM, time (day): 5); -0.385 (10 nM, time (day): 6); 0.0916 (100 nM, time (day): 3); 0.0201 (100 nM, time (day): 4). Further, the “growth inhibition by drug alone” value (100 nM, time (day): 5) was determined as 0.0261 and the “growth inhibition by drug alone” value (100 nM, time (day): 6) was -0.0381.

As for `C#CCN(C)CC1=Cc2ccccc2Oc2ccccc21`, the “growth inhibition by drug alone” value runs as follows: (10 nM, time (day): 3) -0.0236; (10 nM, time (day): 4) -0.0211; (10 nM, time (day): 5) -0.0438; (10 nM, time (day): 6) -0.145; (100 nM, time (day): 3) -0.121; (100 nM, time (day): 4) -0.0828. For the same compound, the “growth inhibition by drug alone” value (100 nM, time (day): 5) is -0.112 and the “growth inhibition by drug alone” value (100 nM, time (day): 6) was -0.138.
